From PubChem BioAssay
HepG2 viability = kills HepG2 cells in TGF-b inhibitor counter-screen | HepG2 CAGA-GFP viability, ATP luminescence, 18 h | Potency, µM (titrated, usually from 46.1 µM), inactives show at the top dose activity change, negative = cytotoxicity, hits mostly cytotoxic | 410,000 tested, 0.76% active; note: potency is the fitted concentration of half-maximal effect
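CellTiter-Glo luminescence gave cytotoxicity after 18 hours at 37 degrees C. The cells were HepG2 CAGA-GFP in 1% FBS DMEM, stimulated with 500 pg/mL TGF-beta after compound addition. %Activity was normalised to no-cell wells (complete cell-killing) and DMSO (no toxicity), and curves were fitted and classified.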
DT40 TDP1 CPT = DT40-hTDP1 cell growth loss with CPT | chicken DT40 Tdp1-/-;hTDP1 cells + 20 nM CPT, ATP luminescence, 48 h | Potency, µM (highest dose often 46.2 µM), without a hit: top-dose activity change, negative = growth inhibition, usual class: inhibitors | 420,000 tested, 12% active | AID 686979; note: potency is the fitted concentration of half-maximal effect; % is set by controls: 0 for no effect and ±100 for the full control effect; nearly all actives have a fitted effect of over 55% in size
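Cell growth measured by CellTiter-Glo luminescence after a minimum 48 h, 37 C compound exposure with 20 nM CPT in Tdp1-knockout DT40 cells stably expressing hTDP1, seeded 400/well; qHTS titration format.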
TDP1 block = TDP1 (human) enzyme inhibition; Q9NUW8; recombinant TDP1, AlphaScreen DNA substrate cleavage; Potency, µM (series often up to 130 µM), for the others: at the top dose activity change, negative = inhibition, most hits filed as inhibitors; 350,000 tested, 0.28% active; AID 485290; note: potency is the fitted concentration of half-maximal effect; % is set by controls: 0 for no effect and ±100 for the full control effect; nearly all actives have a fitted effect of over 40% in size
Target sequence (Q9NUW8 whole entry, looked up): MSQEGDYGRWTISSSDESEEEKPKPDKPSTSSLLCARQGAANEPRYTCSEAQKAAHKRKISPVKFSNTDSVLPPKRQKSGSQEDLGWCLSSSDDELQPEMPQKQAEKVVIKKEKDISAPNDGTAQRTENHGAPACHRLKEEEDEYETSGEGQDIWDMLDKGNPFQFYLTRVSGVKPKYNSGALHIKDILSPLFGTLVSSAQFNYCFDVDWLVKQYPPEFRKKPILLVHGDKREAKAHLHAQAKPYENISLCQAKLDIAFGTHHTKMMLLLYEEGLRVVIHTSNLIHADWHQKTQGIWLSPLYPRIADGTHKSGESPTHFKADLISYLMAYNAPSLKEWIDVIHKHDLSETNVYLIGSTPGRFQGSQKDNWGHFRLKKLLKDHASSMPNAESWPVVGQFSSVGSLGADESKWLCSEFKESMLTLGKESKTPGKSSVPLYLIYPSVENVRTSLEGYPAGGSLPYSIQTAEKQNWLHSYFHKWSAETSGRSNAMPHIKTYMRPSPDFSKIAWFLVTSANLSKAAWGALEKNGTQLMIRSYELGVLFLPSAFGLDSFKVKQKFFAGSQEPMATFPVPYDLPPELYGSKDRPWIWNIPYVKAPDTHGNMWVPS
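Tdp1 1 nM final; 15 min RT w/ cpd; substrate 15 nM, 5 min; beads 10 ug/ml, 10 min; AlphaScreen read. Neg ctrl: no enzyme.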
IL-1B inflam inh = inflammasome signaling inhibition, IL-1 beta readout; THP-1 LPS/ATP IL-1B secretion, AlphaLISA, 16 h; stronger effect = lower value; activity change, % at 57.5 µM; 360,000 tested, 4.7% active; AID 743279; in the data active = activity change below about -50%; inconclusive = mostly about -30% to -49%; note: % is set by controls: 0 for no effect and ±100 for the full control effect
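THP-1 cells pretreated 1 hr with compounds (up to 57.5 uM final), then stimulated with LPS (250 ng/mL final) plus ATP (1.25 mM final); secreted IL-1B measured by AlphaLISA after 16 hr, decreased signal indicating inhibition.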
TDP1 cell noCPT = qHTS for Inhibitors of human tyrosyl-DNA phosphodiesterase 1 (TDP1): qHTS in cells in absence of CPT | DT40 Tdp1-/- hTDP1 cells, no CPT, ATP luminescence, 48 h | Potency, µM (series often up to 46.2 µM), for the others: at the highest dose activity change, negative = growth inhibition, hits mostly inhibitors | 420,000 tested, 15% active; note: potency is the fitted concentration of half-maximal effect; % is set by controls: 0 for no effect and ±100 for the full control effect; nearly all actives have a fitted effect of over 55% in size
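Seeded 400 DT40-hTDP1 cells/well (vehicle DMSO, no 20 nM CPT); pinned compounds; ≥48 hr at 37 °C; CellTiter-Glo luminescence as viability measure.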
TGFb inhibitor = blocks TGF-b signaling; HepG2 CAGA-GFP TGF-b/SMAD3 reporter, GFP fluorescence, 18 h; TGF-beta stimulated, 500 pg/mL final; 410,000 tested, 1.2% active; Potency, µM (doses to about 46.1 µM), inactives show at the highest dose activity, negative = inhibition, actives largely listed as inhibitors; AID 588855; note: potency is the fitted concentration of half-maximal effect; % is set by controls: 0 for no effect and ±100 for the full control effect; nearly all actives have a fitted effect of over 65% in size
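Inhibition of TGF-beta-driven CAGA-GFP reporter expression in HEPG2 cells is measured by cellular GFP fluorescence after 18 h stimulation with 500 pg/mL recombinant TGF-beta in 1% FBS medium at 37 degrees C.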
* hit, by the source's call; ? = inconclusive; / = no result given; [ ] = dose if it differs, or a comment. Sampled rows, rich in hits. Any-hit rate of the full collection: about 18%. Unless noted, calls come from the whole dose curve; as a rule, active = well fitted curve in the direction sought with a large enough effect; inconclusive = small, poorly fitted or top-dose-only effect, or another doubt; inactive = no such curve, though single readings can be large; an effect the other way counts as inactive or inconclusive.

SMILES	HepG2 viability	DT40 TDP1 CPT	TDP1 block	IL-1B inflam inh	TDP1 cell noCPT	TGFb inhibitor
CS(=O)(=O)c1ccc(Nc2nc(C(N)CCc3ccccc3)cs2)cc1 (stereo unspecified)	-18%	23µM*	/	-2	21µM*	6%
CCN(CC)CCNCc1cc(Br)ccc1OCC(=O)NCc1ccccc1	-20%	-2%	3%	-12	1%	0%
CC1CCN(C(=O)CSc2nc3c([nH]c4ccccc43)c(=O)n2-c2ccccc2)CC1	7%	-9%	1%	/	10%	-2%
CNc1ncnc2c1ncn2[C@@H]1O[C@H](CO)[C@@H](O)[C@@H]1O	/	/	-2%[21 µM]	/	/	/
NNC(=O)c1cnn(-c2ccccc2)c1-n1cccc1	-4%	3%	6%	12	-12%	-1%
COc1ccc(C(CNC(=O)c2ccc(S(=O)(=O)Nc3ccccc3OC)cc2)N2CCCC2)cc1 (stereo unspecified)	-15%	?	/	-7	?	-14%
COc1ccc(NC2=Nc3cccc4cccc2c34)cc1OC	-35%	23µM*	7%	?	26µM*	?
Oc1ccccc1-c1cnc2cccnn12	1%	16µM*	/	28	?	20%
Cc1sc2ncnc(NCCCn3ccnc3)c2c1C	-3%	-4%	6%	7	-17%	-17%
CCN1CCN(c2ccc(S(=O)(=O)N3CCOCC3)cc2NC(=O)c2ccc(C(F)(F)F)cc2)CC1	-22%	-5%	0%	-10	-14%	15%
CCCCSc1nnc(CNC(=O)C23CC4CC(CC(C4)C2)C3)n1Cc1ccccc1	-27%	16µM*	1%	?	15µM*	?
O=C(CCNS(=O)(=O)c1ccccc1)N1CCC(Cc2ccccc2)CC1	-23%	?	2%	-50*	?	-21%
COC(=O)c1ccc(C23CC4(C2)[C@H](CN(C)[C@@H]4c2ccccc2)C3c2ccc(Cl)nc2)cc1 (stereo partly specified)	-16%	?	13%	4	15µM*	-1%
Nc1nc2c(ncn2[C@H]2C[C@H](O)[C@@H](CO)O2)c(=O)[nH]1	8%	4.6µM*	0%	0	2.1µM*	-4%
CCOc1ccc(NC(=O)c2c(NC(=O)c3cccs3)sc3c2CCC(C(C)(C)C)C3)cc1 (stereo unspecified)	-12%	-17%	/	/	-15%	14%
Cc1c(NC(=S)NC(=O)c2cccc(Cl)c2)c(=O)n(-c2ccccc2)n1C	-25%	11%	1%	10	1%	-3%
COc1cc(OC)cc(-c2c(-c3cccs3)c3cc(-c4ccc5[nH]ccc5c4)ccc3n2C)c1	-2%	?	1%	-9	?	-1%
Cc1noc(C)c1C(=O)N1CCC2(CC1)CCN(c1cccc(-c3ccccc3)c1)CC2	/	?	/	/	4.6µM*	/
O=C(c1ccco1)N1CCN(Cc2nnnn2CCc2ccccc2)CC1	1%	0%	2%	3	-15%	-18%
CC1(C(=O)O)CCC(C(=O)Nc2ccc(F)cc2)C1(C)C (stereo unspecified)	19%	0%	/	1	3%	-1%
COc1ccc(CCNc2cc(-c3ccccc3)nc3ncnn23)cc1	0%	23µM*	4%	0	?	-22%
COc1ccc(C(=O)Nc2ccc(NS(=O)(=O)c3ccccc3)cc2)cc1OC	2%	?	/	?	?	4%
COc1ccc(/C=C(\C)C(=O)NO)cc1	/	2%	/	/	-16%	/
COc1cccc(-n2nnnc2SCC(=O)Nc2ccc(NC(C)=O)cc2)c1	2%	?	/	6	23µM*	-1%
COc1ccccc1C(=O)NC(=O)COC(=O)CCS(=O)(=O)c1ccc(C)cc1	-12%	-18%	5%	-2	0%	0%
SMILES	HepG2 viability	DT40 TDP1 CPT	TDP1 block	IL-1B inflam inh	TDP1 cell noCPT	TGFb inhibitor
C[C@@H]1CCC[C@]2(O[C@H](CCO)C[C@@H](O)[C@@H]2O)O1	-3%	-5%	/	0	3%	8%
CCc1nn2c(=O)cc(COC(=O)c3cccc(NC(=O)CCc4ccccc4)c3)nc2s1	-15%	?	-6%	/	6.5µM*	0%
CC(=O)Nc1ccc(CC(=O)NCCC(c2ccccc2)c2ccccc2)cc1	-7%	16µM*	12%	1	18µM*	-5%
O=C1Cc2ccccc2C(=O)N1c1ccc(F)cc1Cl	-1%	?	2%	-9	16µM*	4%
CC(C)c1ccc(NC(=O)CSc2nc(=O)n(CCCN3CCOCC3)c3c2CCC3)cc1	-32%	-2%	/	-63*	-14%	0%
OCC1(CCc2ccccc2)CCN(Cc2cc(Cl)ccc2O)CC1	-20%	4%	6%	-85*	-24%	-1%
N#C/C(=C\c1cccc([N+](=O)[O-])c1)C(=O)NCc1ccc(Cl)cc1	-28%	5.8µM*	-3%	-108*	12µM*	?
